From PubChem
Compounds with a hit are over-represented: about 0.52% of the library has one in this group of screens.
Chronic BCR inh – qHTS Assay to Find Inhibitors of Chronic Active B-Cell Receptor Signaling; ABC-DLBCL IkBa-CBG/CBR reporter, luminescence ratio, 4 h; Potency, µM (highest dose often 46.1 µM), inactives show at the top dose activity change, negative = inhibition, usual class: inhibitors; 340,000 compounds, 0.05% hits; AID 493014, 2011; active means well fitted inhibition curve with a large enough effect in the signal ratio, with a control signal flat, not every such curve was filed as active; inconclusive means small, poorly fitted or top-dose-only effect, or effect the other way, or a change in a side signal; the % refers to the signal ratio;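 further: potency means the concentration at half of the fitted maximal effect; plate controls were basal doxycycline-induced cells for no effect and cells given 10 µM MG132 for full effect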
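Cell line TMD8 (human ABC DLBCL), stably expressing tet-inducible CBG68-IkBa fusion and CBR; IMDM/0.5% FBS; cpd up to 46 uM; dox induction, 4 h, 37C/5% CO2; dual luminescence; green/red ratio; MG132 control.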
GCN5L2 inh-1 – qHTS Assay for Inhibitors of GCN5L2; Histone acetyltransferase KAT2A (Homo sapiens), Q92830; GCN5L2 HAT assay, ThioGlo1 CoA-SH fluorescence; Potency, µM (titrated, usually from 58.9 µM), for inactives: top-dose activity change, negative = inhibition, hits mostly inhibitors; 390,000 compounds, 0.21% hits; further: potency means the concentration at half of the fitted maximal effect; on the % scale 0 is the no-effect control and ±100 the full control effect
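ThioGlo1-coupled HAT assay: 20nM GCN5L2, 70uM acetyl-CoA, 75uM H3(1-25) peptide, pH 7.5. Fluorescence read at 340/540nm at start and after 20 min at room temperature.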
uPA generation – qHTS for Inhibitors of Cell Surface uPA Generation. cell surface uPA generation assay, qHTS. Potency, µM (top dose mostly 38.3 µM), for inactives: at the top dose activity change, negative = inhibition, most hits filed as inhibitors. 330,000 compounds, 0.31% hits; active means well fitted inhibition curve with a large enough effect; inconclusive means small, poorly fitted or top-dose-only effect; inactive means no such curve, though single readings can be large or run the other way; tested in mouse RAW 264.7 cells; further: potency means the concentration at half of the fitted maximal effect; on the % scale 0 is the no-effect control and ±100 the full control effect; nearly all actives have a fitted effect of over 55% in size
RGS4 inh – Inhibitors of Regulator of G Protein Signaling (RGS) 4: qHTS | Regulator of G-protein signaling 4 (Homo sapiens), P49798 | Transcreener GDP fluorescence polarization, RGS4-accelerated GTP hydrolysis | Potency, µM (doses to about 114 µM), without a hit: at the top dose activity change, negative = inhibition, actives largely listed as inhibitors | 390,000 compounds, 0.039% hits; further: potency means the concentration at half of the fitted maximal effect; on the % scale 0 is the no-effect control and ±100 the full control effect; nearly all actives have a fitted effect of over 75% in size
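MLSMR compounds (23 nl, pin-transferred) preincubated 10 min at room temperature with a 500nM (2x) first reagent, then RGS4 at 900nM (2x) plus Transcreener GDP mix added; fluorescence polarization (620/688 nm) read before and after 90 min at 30 °C.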
USP2a inh – qHTS Assay for Inhibitors of Ubiquitin-specific Protease USP2a Using CHOP2 as the Reporter | Ubiquitin carboxyl-terminal hydrolase 2 (Homo sapiens), O75604 | USP2 core, Ub-CHOP2 coupled fluorogenic reporter, 485/531 | Potency, µM (top dose mostly 38.3 µM), for the others: top-dose activity change, negative = inhibition, hits mostly inhibitors | 330,000 compounds, 0.01% hits;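 further: potency means the concentration at half of the fitted maximal effect; plate controls were DMSO wells for no effect and full inhibition by NEM control for full effect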
Target sequence (O75604 whole entry, looked up): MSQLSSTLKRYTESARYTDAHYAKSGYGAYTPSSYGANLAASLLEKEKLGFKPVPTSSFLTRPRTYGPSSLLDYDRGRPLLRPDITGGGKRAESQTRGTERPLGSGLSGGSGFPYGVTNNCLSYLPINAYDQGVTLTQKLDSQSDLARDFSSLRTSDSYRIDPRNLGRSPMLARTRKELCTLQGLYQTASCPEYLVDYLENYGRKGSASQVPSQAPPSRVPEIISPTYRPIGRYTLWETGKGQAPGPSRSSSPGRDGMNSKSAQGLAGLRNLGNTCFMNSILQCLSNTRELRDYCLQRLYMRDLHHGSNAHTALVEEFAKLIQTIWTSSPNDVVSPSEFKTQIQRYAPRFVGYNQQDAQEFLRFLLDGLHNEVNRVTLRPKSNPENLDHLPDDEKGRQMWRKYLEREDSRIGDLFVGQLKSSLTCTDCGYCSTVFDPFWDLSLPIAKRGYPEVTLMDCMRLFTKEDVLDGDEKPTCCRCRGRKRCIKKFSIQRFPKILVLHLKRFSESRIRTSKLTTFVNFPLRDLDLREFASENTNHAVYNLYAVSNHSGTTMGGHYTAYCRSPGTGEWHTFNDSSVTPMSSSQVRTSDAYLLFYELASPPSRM
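Cell-free coupled assay: 10nM USP2 core preincubated 30min RT with compound in Tris-HCl pH 8.0/CaCl2/CHAPS buffer, then 25nM Ub-CHOP2 and 25nM reporter substrate; fluorescence (Ex 485/Em 531) read after 60min RT, normalized to NEM inhibition, concentration-response curves fitted.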
Eya2 inh – qHTS Assay for Inhibitors of the Phosphatase Activity of Eya2. Protein phosphatase EYA2 (Homo sapiens), O00167. recombinant Eya2, OMFP fluorescence dephosphorylation (OMFP is methylfluorescein phosphate). Potency, µM (top dose mostly 76.9 µM), for the others: at the highest dose activity, negative = inhibition, usual class: inhibitors. 330,000 compounds, 0.006% hits. AID 488837, 2010; further: potency means the concentration at half of the fitted maximal effect; on the % scale 0 is the no-effect control and ±100 the full control effect
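Eya2 protein (added as 0.2 uM solution) was preincubated with compound for 10 min at ambient temperature in 50 mM HEPES pH 7.5, 50 mM NaCl, 5 uM MgCl2, 0.05% BSA, 1 mM DTT. OMFP (added at 50 uM) then reacted 10 min; fluorescence read at 485/525 nm.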
GCN5L2 inh-2 – qHTS Assay for Inhibitors of GCN5L2: Hit confirmation; Potency, µM, hits mostly inhibitors; shares compounds with GCN5L2 inh-1; GCN5L2 HAT, ThioGlo1 CoA fluorescence, 20 min; 140 compounds, 70% hits; AID 588347, 2011
Starred values were filed as active, the others as inactive; u = inconclusive; x = no result given; [ ] = another dose, or the depositor's remark. Unless noted, the call rests on the fitted dose curve; in most records, active means well fitted curve in the direction sought with a large enough effect; inconclusive means small, poorly fitted or top-dose-only effect, or another doubt; inactive means no such curve, though single readings can be large; an effect the other way counts as inactive or inconclusive.

SMILES | Chronic BCR inh | GCN5L2 inh-1 | uPA generation | RGS4 inh | USP2a inh | Eya2 inh | others
CCSS(=O)(=O)c1cccc2cccnc12 | u | 3.2µM* | 8% | -131% | 3% | 2% | GCN5L2 inh-2=3.6*
N=c1c2c(n(Cc3ccc(Br)cc3)c3c1CCC3)CCCC2 | u | 3% | 4µM* | 3%[11.4 µM] | 1% | -4%
CCC(C)Sc1ccc(-c2nc3ccc(C)cn3c2NC2CCCCC2)cc1 (centres undefined) | -8% | 20µM* | -36% | -2% | 1% | -2% | GCN5L2 inh-2=u
CCc1cccc(NC(=O)CNS(=O)(=O)c2ccc3nc(C)sc3c2)c1 | x | -6% | x | 3% | x | x
COc1ccc2c(C(=O)NCCCCO)c(-c3ccc(S(C)(=O)=O)cc3)sc2c1 | u | u | 5% | -4% | 0% | 9% | GCN5L2 inh-2=36*
Cc1nc2ccc(NC(=O)c3cc([N+](=O)[O-])cc([N+](=O)[O-])c3Cl)cc2s1 | u | u | -2% | u | 0% | -1% | GCN5L2 inh-2=8.1*
CN(C)c1cccc(/C=C(\C#N)c2ccccc2)c1 | u | -9% | u | 7% | -2% | -17%
Cc1occc1-c1nnc(SCC(=O)Nc2ccccn2)o1 | u | -4% | -2% | -10% | 1% | -3%
CCOc1ccccc1CNS(=O)(=O)c1ccc(-c2cnc(C3CC3)o2)cc1 | u | -22% | 0.28µM* | -13% | 3% | 2%
CCCCN(CC)C(=O)c1ccc2c(c1)NC(=O)c1ccccc1S2 | x | -2% | x | 10% | x | x
Cc1cc2c(cc1S(=O)(=O)NCc1ccccc1Cl)OCC(=O)N2 | x | -12% | x | 3% | x | x
CCCn1c(O)c(/C=C2\C=NN=C2c2ccccc2)sc1=S | u | 2.2µM* | -2% | -13% | 2% | 3%
COCCCNC(=O)/C(C#N)=C/c1cccc(NC(=O)c2ccccc2Cl)c1 | u | 27% | -11% | -19% | 1% | -4%
CCCC(=O)O[C@]1(C(=O)CCl)[C@H](C)C[C@@H]2[C@H]3CCC4=CC(=O)C=C[C@]4(C)[C@@]3(F)C(=O)C[C@@]21C | x | -5% | x | x | x | x
COc1cccc2c1NC(C(=O)O)C1CC=CC21 (centres undefined) | 1% | 11µM* | -7% | u | 4% | 3% | GCN5L2 inh-2=u
Cc1ccc(S(=O)(=O)N2CCCCC2)cc1 | 2% | 0% | -8% | 6% | -1% | -16%
CC1=NOC(=O)/C1=C\c1ccc(-c2ccccc2Br)o1 | u | 13µM* | u | -132% | 3% | 18% | GCN5L2 inh-2=11*
CCOC(=O)C1CCN(S(=O)(=O)c2ccc3c4c(cccc24)C(=O)N3CC)CC1 | u | u | -1% | -10% | 2% | -14% | GCN5L2 inh-2=u
COc1ccc(CCn2c(=S)[nH]c(=O)c3c(C)cc(C)nc32)cc1OC | x | x | x | -7% | x | x
CCOc1ccc(CC(=O)NCCS(=O)(=O)N2CCN(c3ccccc3OC)CC2)cc1 | x | 2% | x | 4% | x | x
O=c1c2ccccc2sn1-c1cc(S(=O)(=O)N2CCOCC2)ccc1N1CCOCC1 | -20% | 1.6µM* | -4% | -160% | -2% | -4% | GCN5L2 inh-2=4.1*
NC(=S)n1[nH]c(-c2ccc([N+](=O)[O-])cc2)c(N=Nc2ccc(Cl)cc2)c1=O | 10µM* | -8% | -4% | u | 0% | -4%
O=C(O)c1cccc(N/N=C/C2=C(Cl)c3cc(Cl)ccc3SC2)c1 | u | 28µM* | 0% | -39% | -20% | 0% | GCN5L2 inh-2=14*
COCCN(C(=O)COC(=O)c1cc2c(s1)CCC2)c1c(N)n(Cc2ccccc2)c(=O)[nH]c1=O | 11% | u | 5% | u | 0% | -3% | GCN5L2 inh-2=11*
COc1ccc(N(CC(=O)Nc2cccc(C(C)=O)c2)S(=O)(=O)c2ccccc2)c(OC)c1 | x | -5% | x | 3% | x | x
SMILES | Chronic BCR inh | GCN5L2 inh-1 | uPA generation | RGS4 inh | USP2a inh | Eya2 inh | others
CC1=NOC(=O)/C1=C\c1ccc(-c2cccc(Cl)c2)o1 | 10% | u | -6% | u | 2% | 0% | GCN5L2 inh-2=u
Cc1cc(N2C(=O)C(O)=C(C(=O)c3cc4ccccc4o3)C2c2cccc(Br)c2)no1 (centres undefined) | 12% | u | 5% | -35% | 1% | 12% | GCN5L2 inh-2=u
CC(C)c1ccc(S(=O)(=O)/N=C2\C=C(NS(=O)(=O)c3ccccc3)C(=O)c3ccccc32)cc1 | u | 22µM* | 5% | u | -29% | 1% | GCN5L2 inh-2=9.1*
Cc1ccc(S(=O)(=O)N2CCN(C(=O)COC(=O)CCOc3cc(C)ccc3C)CC2)cc1 | -1% | -12% | 4% | -3% | -2% | -19%
COc1ccc(CC(=O)n2[nH]c(=O)ccc2=O)cc1OC | 8% | u | -2% | u | 12% | 14% | GCN5L2 inh-2=36*
CC(=O)NNC(=O)c1cc2sccc2s1 | 7% | 2% | 4% | 1% | 1% | 6%
Clc1ccc(Nc2ncnc3c2cnn3-c2ccccc2)cc1 | 14% | -2% | 8% | -11% | -2% | -4%
COC(=O)c1ccc(/C=N/NC(=O)c2ccccc2Cl)cc1 | u | -4% | -5% | 31% | 2% | 8%
COc1ccc(-c2nc3ccccn3c2NCc2ccc3c(c2)OCO3)cc1 | u | -16% | 0% | -16% | 1% | -9%
O=C(O)C1Nc2c(cccc2C(F)(F)F)C2C=CCC12 (centres undefined) | 7% | u | x | x | 5% | 19%
CCOC(=O)C1CCCN(C(=O)C2CCN(S(=O)(=O)c3c(C)noc3/C=C/c3ccc(C)cc3)CC2)C1 (centres undefined) | x | -5% | x | -6% | x | x
Nc1c(C(=O)NCc2ccco2)sc2nc(N3CCOCC3)c3c(c12)CCCC3 | -3% | u | -4% | u | -9% | 6% | GCN5L2 inh-2=u
